Inconclusive results are not listed. The source made the active and inactive calls. The call rests on the fitted dose curve; in most records, active means well fitted curve in the direction sought with a large enough effect in the repeat runs; inconclusive means weak or mixed curves; inactive means no such curve, though single readings can be large; an effect the other way counts as inactive or inconclusive.
How the values were obtained:
[1] = A CellTox Green Cytotoxicity Assay to monitor cytotoxicity in HEK293 cells - 0 hour (AID 1224869); further: nearly all actives have a fitted effect of over 50% in size
Procedure, shortened: (§1)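 Homogeneous no-lysis format: HEK293 cell suspension mixed with CellTox Green reagent, seeded, incubated 5 h at 37 C/5% CO2, then dosed by pintool with compound in DMSO.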

[2] = qHTS RealTime-Glo MT Cell Viability Assay in HepG2 cells - 40 hour (AID 1224870); further: nearly all actives have a fitted effect of over 50% in size
Procedure, shortened: (§2)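 HepG2 cells (600/well) mixed with RealTime-Glo MT reagent, settled 5 h at 37 C/5% CO2 before compound addition. Nonlytic NanoLuc luminescence from viable-cell prosubstrate reduction read repeatedly during 40 h treatment at 37 C.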

[3] = A CellTox Green Cytotoxicity Assay to monitor cytotoxicity in HEK293 cells - 40 hour (AID 1224871); further: nearly all actives have a fitted effect of over 45% in size
Procedure, shortened: as §1

[4] = qHTS RealTime-Glo MT Cell Viability Assay in HEK293 cells - 16 hour (AID 1224872); further: top concentration of the series differs between compounds; nearly all actives have a fitted effect of over 50% in size
Procedure, shortened: (§3)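 Tox21 10K qHTS, HEK293, 600 cells/well, RealTime-Glo reagent co-dispensed with cells; 5 h preincubation, compound by pintool, 37 C, luminescence at 0–40 h.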

[5] = qHTS RealTime-Glo MT Cell Viability Assay in HepG2 cells - 8 hour (AID 1224873); further: nearly all actives have a fitted effect of over 55% in size
Procedure, shortened: as §2

[6] = qHTS RealTime-Glo MT Cell Viability Assay in HEK293 cells - 40 hour (AID 1224874); conditions: RealTime-Glo luminescence; max response: active compounds read low; further: nearly all actives have a fitted effect of over 50% in size
Procedure, shortened: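 Measured as luminescence from the same continuously cultured HEK293 wells at successive time points (0, 8, 16, 24, 32, 40 h) after compound addition. Reagent present from seeding; dosing at 5 h; incubation 37 C.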

[7] = A CellTox Green Cytotoxicity Assay to monitor cytotoxicity in HEK293 cells - 24 hour (AID 1224875); further: series mostly up to about 77 µM; nearly all actives have a fitted effect of over 45% in size
Procedure, shortened: as §1

[8] = A CellTox Green Cytotoxicity Assay to monitor cytotoxicity in HepG2 cells - 16 hour (AID 1224876); further: nearly all actives have a fitted effect of over 45% in size
Procedure, shortened: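 Fluorescent DNA-binding dye, 600 HepG2 cells/well, 5 h preincubation then compound in DMSO; same plates read at 0–40 h, 37 C.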

[9] = qHTS RealTime-Glo MT Cell Viability Assay in HepG2 cells - 32 hour (AID 1224877); further: nearly all actives have a fitted effect of over 55% in size
Procedure, shortened: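 Cells + NanoLuc/prosubstrate dispensed (600 cells/well) → 5 h at 37 C/5% CO2 → compounds in DMSO transferred → 40 h incubation at 37 C, luminescence read at 0, 8, 16, 24, 32, 40 h.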

[10] = qHTS RealTime-Glo MT Cell Viability Assay in HEK293 cells - 32 hour (AID 1224868)
Procedure, shortened: as §3
On the % scale 0 is the no-effect control and ±100 the full control effect.

C=CCCCCCCCCC(=O)OCCCC
inactive: Potency [1] | outcome [2] | Potency [3] | Potency [4] | outcome [5] | max response [6] 7.61% | Potency [7] | Potency [8] | outcome [9]

CC(C)CO
inactive: Potency [10] | Potency [1] | outcome [2] | Potency [4] | outcome [5] | max response [6] -4.29% | Potency [8] | outcome [9]

Cc1ncc([N+](=O)[O-])n1CC(C)O (configuration not stated)
inactive: Potency [1] | outcome [2] | Potency [3] | Potency [4] | outcome [5] | max response [6] -2.46% | Potency [7] | Potency [8] | outcome [9]

C#CCN[C@@H]1CCc2ccccc21
inactive: Potency [10] | Potency [1] | outcome [2] | Potency [3] | outcome [5] | Potency [7] | Potency [8] | outcome [9]

O=C(O)CONC(=O)c1ccccc1
inactive: Potency [10] | Potency [1] | outcome [2] | Potency [3] | outcome [5] | Potency [7] | Potency [8] | outcome [9]

CC(=O)Nc1ccc(OC(=O)c2ccccc2OC(C)=O)cc1
inactive: Potency [10] | Potency [1] | outcome [2] | Potency [4] | outcome [5] | max response [6] 3.46% | Potency [8] | outcome [9]

O=C1c2ccccc2C(=O)c2cc(Cl)ccc21
inactive: cytotoxicity [1] -6.57% [at 6.97 µM] | activity change, negative = cytotoxic [2] -4.67% [at 6.97 µM] | cytotoxicity increase [3] -5.31% [at 6.97 µM] | activity change, negative = cytotoxicity [4] 4.83% [at 6.97 µM] | viability change, negative = cytotoxic [5] 0.0863% [at 6.97 µM] | max response [6] 3.12% | activity change [7] -1.14% [at 6.97 µM, active compounds read high] | cytotoxicity increase [8] -1.12% [at 6.97 µM] | activity change, negative = cytotoxic [9] -5.12% [at 6.97 µM]

C=CC(=O)OCC1CCCO1 (configuration not stated)
inactive: Potency [1] | outcome [2] | Potency [3] | Potency [4] | outcome [5] | max response [6] 0.647% | Potency [7] | Potency [8] | outcome [9]

O=C=NCC1CCCC(CN=C=O)C1 (configuration not stated)
inactive: Potency [10] | Potency [1] | outcome [2] | Potency [3] | outcome [5] | Potency [7] | Potency [8] | outcome [9]

CC(=O)O[Si](C)(OC(C)=O)OC(C)=O
inactive: Potency [1] | outcome [2] | Potency [3] | Potency [4] | outcome [5] | max response [6] 7.61% | Potency [7] | Potency [8] | outcome [9]

CC1(C)Oc2ccc(C#N)cc2[C@@H](N2CCCC2=O)[C@@H]1O
inactive: Potency [10] | Potency [1] | outcome [2] | Potency [3] | outcome [5] | Potency [7] | Potency [8] | outcome [9]

Cc1cc(-c2ccccc2)nnc1NCCN1CCOCC1
inactive: Potency [10] | Potency [1] | outcome [2] | Potency [3] | outcome [5] | max response [6] -1.81% | Potency [7] | Potency [8] | outcome [9]

Reference: PubChem BioAssay (Tox21)
